# In the supplement of paper PMC9023506:
# Counter-ions that a name gives are not always drawn.
# Tests used:
# Conditions in all cases: 10 µM; exposure time: 3 h pre-incubation + 3 h imaging
# [1] = system: Danio rerio larvae (5 dpf); experiment: excitability to 1-s acoustic pulses, difference vs DMSO (percentage points (treated minus DMSO)); higher = more of the behaviour than the DMSO vehicle control
# Method in brief: (§1)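 Five-days-post-fertilisation wild-type zebrafish larvae were held in 96-well ProxiPlates and exposed to each library drug at a final 10 µM, diluted 1000× from DMSO stocks into egg water, with 48 larvae per drug. Exposure lasted 3 h before and 3 h during imaging at 28.5 °C, with images taken every 6 s across a 3-h program of rest, moving coloured lines and acoustic pulses. An ImageJ macro scored movement and upper-half location, and each behaviour score is the treated-group mean minus the vehicle-group mean, expressed in percentage points.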
# [2] = system: Danio rerio larvae (5 dpf); experiment: activity during first hour (no stimuli), difference vs DMSO (percentage points (treated minus DMSO)); higher = more of the behaviour than the DMSO vehicle control
# Method in brief: as §1
# [3] = system: Danio rerio larvae (5 dpf); experiment: optomotor response to green moving lines, difference vs DMSO (percentage points (treated minus DMSO)); higher = more of the behaviour than the DMSO vehicle control
# Method in brief: as §1
# [4] = system: Danio rerio larvae (5 dpf); experiment: habituation to 1-s acoustic pulses, difference vs DMSO (percentage points (treated minus DMSO)); higher = more of the behaviour than the DMSO vehicle control
# Method in brief: as §1
# [5] = system: Danio rerio larvae (5 dpf); experiment: activity during period 15 (no stimuli), difference vs DMSO (percentage points (treated minus DMSO)); higher = more of the behaviour than the DMSO vehicle control
# Method in brief: as §1
# [6] = system: Danio rerio larvae (5 dpf); experiment: startle response to 20-s acoustic pulses, difference vs DMSO (percentage points (treated minus DMSO)); higher = more of the behaviour than the DMSO vehicle control
# Method in brief: as §1
# [7] = system: Danio rerio larvae (5 dpf); experiment: optomotor response to red moving lines, difference vs DMSO (percentage points (treated minus DMSO)); higher = more of the behaviour than the DMSO vehicle control
# Method in brief: as §1
# [8] = system: Danio rerio larvae (5 dpf); experiment: optomotor response to blue moving lines, difference vs DMSO (percentage points (treated minus DMSO)); higher = more of the behaviour than the DMSO vehicle control
# Method in brief: as §1
# [9] = system: Danio rerio larvae (5 dpf); experiment: optomotor response to fast red moving lines, difference vs DMSO (percentage points (treated minus DMSO)); higher = more of the behaviour than the DMSO vehicle control
# Method in brief: as §1
compound,measurement,setting,value
Cc1cccc(C)c1OCC(C)N (configuration not stated) [Mexiletine hydrochloride],excitability to 1-s acoustic pulses,[1],1.36
same,activity during first hour,[2],4.51
same,optomotor response to green moving lines,[3],-1.17
COc1ccc(C[C@@H](C)NC[C@H](O)c2ccc(O)c(NC=O)c2)cc1 [Arformoterol tartrate],habituation to 1-s acoustic pulses,[4],-3.34
same,activity during period 15,[5],46.5
same,activity during first hour,[2],45.9
same,startle response to 20-s acoustic pulses,[6],-9.44
Cc1ccc(O)c([C@H](CCN(C(C)C)C(C)C)c2ccccc2)c1 [Tolterodine L-tartrate],habituation to 1-s acoustic pulses,[4],-4.35
same,activity during period 15,[5],13.9
same,activity during first hour,[2],1.86
COc1ccccc1OCCNCC(O)COc1cccc2[nH]c3ccccc3c12 (configuration not stated) [Carvedilol],habituation to 1-s acoustic pulses,[4],2.04
same,excitability to 1-s acoustic pulses,[1],21
same,activity during first hour,[2],-9.72
CC(C)C(=O)Nc1ccc([N+](=O)[O-])c(C(F)(F)F)c1 [Flutamide],excitability to 1-s acoustic pulses,[1],-5.4
same,activity during first hour,[2],-9.59
same,optomotor response to green moving lines,[3],-1.99
same,startle response to 20-s acoustic pulses,[6],-5.19
COc1cccc2c1C(=O)c1c(O)c3c(c(O)c1C2=O)C[C@@](O)(C(=O)CO)C[C@@H]3O[C@H]1C[C@H](N)[C@H](O)[C@H](C)O1 [Doxorubicin hydrochloride],habituation to 1-s acoustic pulses,[4],3.26
same,excitability to 1-s acoustic pulses,[1],13.8
same,optomotor response to red moving lines,[7],-1.73
same,activity during period 15,[5],-10.6
same,optomotor response to blue moving lines,[8],3.86
CCOC(=O)[C@H](CCc1ccccc1)N[C@H]1CCc2ccccc2N(CC(=O)O)C1=O [Benazepril hydrochloride],activity during period 15,[5],4.55
same,activity during first hour,[2],1.65
same,startle response to 20-s acoustic pulses,[6],-1.74
same,optomotor response,[9],-1.29
CN1CCC[C@@H]1CCO[C@](C)(c1ccccc1)c1ccc(Cl)cc1 [Clemastine fumarate],optomotor response to red moving lines,[7],16.7
same,activity during period 15,[5],5.26
same,optomotor response to blue moving lines,[8],22.4
same,startle response to 20-s acoustic pulses,[6],-7.67
same,optomotor response,[9],13.4
CCOC(=O)c1ncn2c1CN(C)C(=O)c1cc(F)ccc1-2 [Flumazenil],habituation to 1-s acoustic pulses,[4],-2.91
same,activity during first hour,[2],2.88
same,optomotor response,[9],9.89
CNCc1ccc(-c2[nH]c3cc(F)cc4c3c2CCNC4=O)cc1 [Rucaparib camsylate],habituation to 1-s acoustic pulses,[4],4.21
same,activity during first hour,[2],-13.6
same,optomotor response to green moving lines,[3],1.55
